Data on five sequences can be found in paper PMC8384837, “Expanding the binding specificity for RNA recognition by a PUF domain”.

What all share (assay): yeast three-hybrid, YBZ-1, SC-Leu-His + 0.5 mM 3-AT, 4 days
Conditions in all cases: tags: N-Gal4 AD-HA kept; label: inside an RPR1-promoter hybrid RNA with tandem MS2 sites; ssRNA

Experiment [1] addresses PUM1 PUF domain R1-QFR R2-VFQ R7-NPG (Homo sapiens, UniProt Q14671 828-1176, S863Q;R864F;Q867R;N899V;Y900F;S1079N;N1080P;E1083G). Put shortly: (§1)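 Matching RNA elements and Pumilio-1 PUF domain libraries, randomized at the three base-contacting residues of every repeat, were co-expressed from a centromeric plasmid in strain YBZ-1 (LexA–MS2 coat fusion, HIS3 reporter). The repeat regions were PCR-amplified and Illumina-sequenced from cells grown four days on SC-Leu (input) or SC-Leu-His + 0.5 mM 3-AT (selection). The interaction score is the log change in variant frequency from input to selection. It is computed in log2, with a pseudocount of 1 for absent variants.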

Another experiment concerns the target PUM1 PUF domain R1-TKK (Homo sapiens, UniProt Q14671 828-1176, S863T;R864K;Q867K). Put shortly: as §1
The target of a further experiment is PUM1 PUF domain R3-RPQ (Homo sapiens, UniProt Q14671 828-1176, C935R;R936P). Put shortly:
as §1

The target in the next experiment is PUM1 PUF domain R3-PFV (Homo sapiens, UniProt Q14671 828-1176, C935P;R936F;Q939V). Put shortly:
as §1

A further experiment deals with PUM1 PUF domain R2-RVT (Homo sapiens, UniProt Q14671 828-1176, N899R;Y900V;Q903T). Put shortly: as §1
The target in a further experiment is PUM1 PUF domain R7-ISG (Homo sapiens, UniProt Q14671 828-1176, S1079I;N1080S;E1083G). Put shortly:
as §1

For the sequence “GGCUAGAACUAGUGGAUCCCCCGGCGCCCGGCGGCUCGAGCCCGGGUAAGUUUAAAACGUCUGCAUGCCGCCGGGCGCCAUGCCUGCAGGUCGACUCUAGAAAACAUG”, the binding signal in experiment [1] was 6.82 log2 enrichment (interaction score).

For “GGCUAGAACUAGUGGAUCCCCCGGCGCCCGGCGGCUCGAGCCCGGGUAAGUGUAAAUCGUCUGCAUGCCGCCGGGCGCCAUGCCUGCAGGUCGACUCUAGAAAACAUG”, the binding signal with PUM1 PUF domain R1-TKK was 3.92 log2 enrichment (interaction score).

As for “GGCUAGAACUAGUGGAUCCCCCGGCGCCCGGCGGCUCGAGCCCGGGUAAGUGUAAUUAGUCUGCAUGCCGCCGGGCGCCAUGCCUGCAGGUCGACUCUAGAAAACAUG”, the binding signal was 3.45 log2 enrichment (interaction score) with PUM1 PUF domain R3-RPQ and 2.52 log2 enrichment (interaction score) with PUM1 PUF domain R3-PFV.

As to “GGCUAGAACUAGUGGAUCCCCCGGCGCCCGGCGGCUCGAGCCCGGGUAAGUGUAAAGAGUCUGCAUGCCGCCGGGCGCCAUGCCUGCAGGUCGACUCUAGAAAACAUG”, in the experiment with PUM1 PUF domain R2-RVT, the binding signal was 2.17 log2 enrichment (interaction score).

For “GGCUAGAACUAGUGGAUCCCCCGGCGCCCGGCGGCUCGAGCCCGGGUAAGUUUAAAUAGUCUGCAUGCCGCCGGGCGCCAUGCCUGCAGGUCGACUCUAGAAAACAUG”, the binding signal in the experiment with PUM1 PUF domain R7-ISG is 5.55 log2 enrichment (interaction score).
